Measurements taken from ChEMBL document CHEMBL3433997, “St. Jude Leishmania screening dataset” (2016).

What was measured:
Format in all cases: functional
[1] = biological target: Solute carrier family 2, facilitated glucose transporter member 1 (Homo sapiens) (UniProt P11166); assay: ST_JUDE_LEISH: Cytotoxicity at 2uM final concentration against transgenic Leishmania Mexicana promastigotes LmGLUT1 that are glucose transport deficient and complemented with the human glucose transporter GLUT1. Activity is measured by DNA content using SYBR green in vitro
[2] = biological target: Hexose transporter 1 (Plasmodium falciparum) (UniProt O97467); assay: ST_JUDE_LEISH: Cytotoxicity at 2uM final concentration against transgenic Leishmania Mexicana promastigotes LmPfHT that are glucose transport deficient and complemented with the Plasmodium falciparum hexose transporter. Activity is measured by DNA content using SYBR green in vitro
[3] = biological target: Glucose transporter (Leishmania mexicana) (UniProt O61059); assay: ST_JUDE_LEISH: Cytotoxicity at 2uM final concentration against transgenic Leishmania Mexicana promastigotes LmGT2 that are glucose transport deficient and complemented with the L. Mexicana glucose transporter 2. Activity is measured by DNA content using SYBR green in vitro

Sequence of Solute carrier family 2, facilitated glucose transporter member 1 (Homo sapiens) (P11166 whole entry): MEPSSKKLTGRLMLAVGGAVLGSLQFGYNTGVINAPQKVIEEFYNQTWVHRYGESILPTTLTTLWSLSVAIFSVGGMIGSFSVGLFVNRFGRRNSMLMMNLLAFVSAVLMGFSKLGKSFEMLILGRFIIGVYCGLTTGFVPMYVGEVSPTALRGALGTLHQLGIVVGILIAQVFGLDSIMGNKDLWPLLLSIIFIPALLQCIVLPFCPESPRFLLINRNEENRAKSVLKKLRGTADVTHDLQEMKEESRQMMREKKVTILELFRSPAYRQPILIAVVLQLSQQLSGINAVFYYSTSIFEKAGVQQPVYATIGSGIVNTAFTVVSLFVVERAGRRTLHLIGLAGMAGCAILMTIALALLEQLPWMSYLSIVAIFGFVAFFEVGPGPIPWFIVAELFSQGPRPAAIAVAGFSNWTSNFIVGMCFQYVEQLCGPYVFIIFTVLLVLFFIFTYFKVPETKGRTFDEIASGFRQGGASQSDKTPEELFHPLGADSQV

O=C(Nc1ccc(CN2CCOCC2)cc1)c1ccc(-c2ccc(Br)cc2)o1
inhibition [1]: 2.45%
inhibition [2]: 0.46%
inhibition [3]: -2.23%

COc1ccc(Cl)cc1NC(=O)Nc1ccc2c(c1)CCN(C1CCC1)CC2
inhibition [1]: 2.26%
inhibition [2]: 0.44%
inhibition [3]: 1.36%

Cc1cc(C)c2ncc(C(=O)O)c(O)c2c1
inhibition [1]: 2.75%
inhibition [2]: 3.7%
inhibition [3]: 3.9%

CC(C)(C)C(Cn1ccnc1)NCc1c[nH]nc1-c1ccc(-c2ccccc2)cc1 (stereo not drawn)
inhibition [1]: 11.2%
inhibition [2]: 16.9%
inhibition [3]: 11.5%

CN1CCN(c2ccnc3ccc(NC(=O)Nc4ccc(-c5ccncc5)c(C(F)(F)F)c4)cc23)CC1
inhibition [1]: 11.3%
inhibition [2]: 9.91%
inhibition [3]: 10.6%

CC(C)(C)NCCN(Cc1ccc(-c2ccc(C(F)(F)F)cc2)cc1)C(=O)Cn1c(CCc2cccc(F)c2F)nc(=O)c2c1CCC2
inhibition [1]: 6.13%
inhibition [2]: 7.22%
inhibition [3]: 7.29%

O=C(NCCc1ccc(Cl)c(Cl)c1)[C@@H]1CCCN1C(=O)c1ccc(O)c(-c2ccc(Cl)c(Cl)c2)c1
inhibition [1]: -1.56%
inhibition [2]: -0.69%
inhibition [3]: -1.51%

O=[N+]([O-])c1cccc(CNCC2CCN(Cc3ccc(-c4ccccc4)cc3)CC2)c1
inhibition [1]: 3.06%
inhibition [2]: 2.39%
inhibition [3]: 0.56%

COc1ccc(-c2ccc(NC(=O)c3ccc(C#N)cc3)cc2)cc1CN(C)CCO
inhibition [1]: 2.76%
inhibition [2]: 0.56%
inhibition [3]: 1.59%

NCc1ccc(-c2ccccc2CNC2CCN(Cc3ccccc3)CC2)cc1
inhibition [1]: 2.4%
inhibition [2]: 2.46%
inhibition [3]: 1.44%

O=S(=O)(c1cccc(F)c1)c1ccc(Nc2ncnc3cc(Br)sc23)cc1Cl
inhibition [1]: 3.23%
inhibition [2]: 2.8%
inhibition [3]: -1.17%

N=C(N)NN=Cc1c2ccccc2c(Cl)c2c(Cl)cccc12
inhibition [1]: 24.6%
inhibition [2]: 26.2%
inhibition [3]: 10.2%

COc1ccc(C(=O)Nc2ccc3nc(N4CCCCC4)cc(C)c3c2)cc1OC
inhibition [1]: 1.54%
inhibition [2]: -0.36%
inhibition [3]: 0.56%

Nc1cc(-c2ccc3ccccc3c2)nc2ccccc12
inhibition [1]: 31.2%
inhibition [2]: 26.8%
inhibition [3]: 13.7%

OC[C@H](Nc1nc(C(Oc2ccccc2)c2ccccc2)nc2[nH]ncc12)c1ccccc1 (stereo partly drawn)
inhibition [1]: 7.13%
inhibition [2]: 4.93%
inhibition [3]: 4.96%

Cc1cccc2nc(-c3ccc(-c4cccc(NC(=O)c5cnccc5C(F)(F)F)c4)cc3)[nH]c12
inhibition [1]: 11.2%
inhibition [2]: 10.4%
inhibition [3]: 8.19%

COc1cccc(Nc2nc(C)cc(NC3CCCC3)n2)c1
inhibition [1]: 21.5%
inhibition [2]: 9.71%
inhibition [3]: 5.08%

COc1cc(NC(=O)/C=C/c2cc(F)cc(F)c2F)cc(OCCN2CCC3(CC2)OCCO3)c1
inhibition [1]: 3.83%
inhibition [2]: 3.1%
inhibition [3]: 1.7%

COc1ccc2ncc(F)c(NC(=O)C3CCC(NCc4cc5cc(F)cc(F)c5[nH]4)CC3)c2n1 (stereo not drawn)
inhibition [1]: 68.5%
inhibition [2]: 78.5%
inhibition [3]: 82.5%

CCOc1cc(C(=O)N[C@@H](Cc2ccccc2)[C@H](O)CNC(C)(C)c2cccc(OC)c2)cc(N2CCCS2(=O)=O)c1
inhibition [1]: 2.48%
inhibition [2]: -0.71%
inhibition [3]: 0.74%

CCn1c(-c2nonc2N)nc2c(-c3ccc(CO)o3)ncc(OCCCN)c21
inhibition [1]: 6.54%
inhibition [2]: 3.21%
inhibition [3]: 5.17%

CN1CCN(c2cc3c(cc2Cl)CCN3C(=O)Nc2ccc(NC(=O)c3ccc(C(F)(F)F)cc3)cc2)CC1
inhibition [1]: 3.11%
inhibition [2]: 8.45%
inhibition [3]: 1.98%

Cn1nccc1C(=O)NCCNCc1cccc(-c2ccc(-c3nc4cc(C(F)(F)F)ccc4[nH]3)s2)c1
inhibition [1]: 16.3%
inhibition [2]: 15.5%
inhibition [3]: 14.6%

O=[N+]([O-])c1cc2c(cc1C=NNc1nc(=Nc3ccccc3)[nH]c(=Nc3ccccc3)[nH]1)OCO2
inhibition [1]: 1.53%
inhibition [2]: 1.47%
inhibition [3]: -2.69%

COc1ccc(N(C)Cc2cnc3nc(N)nc(N)c3n2)cc1
inhibition [1]: 1.5%
inhibition [2]: 1.84%
inhibition [3]: 2.61%

CCn1ncc2c(NC3CCOCC3)c(CNC(=O)c3ccnn3C)c(C)nc21
inhibition [1]: 3.11%
inhibition [2]: 2.89%
inhibition [3]: 0.31%

COc1ccccc1C1CCN(CCN2CCC(NC(=O)c3ccc(-c4ccc(C#N)cc4)cc3)CC2)CC1
inhibition [1]: -0.2%
inhibition [2]: 2.09%
inhibition [3]: 1.89%

Nc1c2c(nc3ccc(NC(=O)CCCCCc4ccccc4)cc13)CCCC2
inhibition [1]: 7.95%
inhibition [2]: 9.26%
inhibition [3]: 10%

Cc1cc(F)ccc1Nc1nc(N(C)c2ccccc2)c2cccc(O)c2n1
inhibition [1]: 12.3%
inhibition [2]: 9.06%
inhibition [3]: 1.82%

Nc1nccc2ccc(-c3cccc(OCc4ccccc4)c3)cc12
inhibition [1]: 1.85%
inhibition [2]: 2.5%
inhibition [3]: -2.03%

C(=C(c1cccs1)c1cccs1)c1ccc(CNC2CCN(Cc3ccccc3)CC2)cc1
inhibition [1]: 4.45%
inhibition [2]: 6.16%
inhibition [3]: 5.77%

O=C(Cc1ccc(NC(=O)c2ccc(O)c(-c3ccc(Cl)c(Cl)c3)c2)cc1)NCCN1CCCCC1
inhibition [1]: -0.79%
inhibition [2]: -0.35%
inhibition [3]: 0.58%

CCOc1ccc2[nH]c(C)cc(=NN=Cc3cccc(F)c3)c2c1
inhibition [1]: -0.81%
inhibition [2]: -2.04%
inhibition [3]: 0.95%

O=C(Nc1ccc(OC2CCN(Cc3ccc(F)cc3)C2)c(Cl)c1)c1ccc(F)cc1 (stereo not drawn)
inhibition [1]: -0.04%
inhibition [2]: -0.69%
inhibition [3]: -1.62%

CC(=O)Nc1ccc(CN2CCC(CNC(=O)c3cc(-c4cccc(Cl)c4)cs3)C2)cc1 (stereo not drawn)
inhibition [1]: -1.53%
inhibition [2]: 0.33%
inhibition [3]: 3.3%

COc1cc(OC)nc(-c2cccc(NC(=O)c3ccc4c(=O)n(CCN5CCCCC5)cnc4c3)c2)n1
inhibition [1]: 11.9%
inhibition [2]: 9.45%
inhibition [3]: 7.35%

NCC1CCCN1Cc1cccc(-c2ccc(-c3nc4cc(C(F)(F)F)ccc4[nH]3)s2)c1 (stereo not drawn)
inhibition [1]: 1.28%
inhibition [2]: 0.87%
inhibition [3]: 0.38%

O=C(Cc1ccc(Cl)cc1)Nc1cc(Cl)ccc1Cn1cnc(N2CCNCC2)cc1=O
inhibition [1]: 3.22%
inhibition [2]: -0.28%
inhibition [3]: 2.2%

COc1ccc2nccc([C@@H](O)CN3CCC(NCc4cnc5snnc5c4)C(F)C3)c2c1 (stereo partly drawn)
inhibition [1]: 0.43%
inhibition [2]: 1.51%
inhibition [3]: 2.93%

N#Cc1ccc2c(c1)CN(C1CCC(NC(=O)/C=C/c3cc(C(F)(F)F)cc(C(F)(F)F)c3)CC1)CCC2 (stereo not drawn)
inhibition [1]: 1.63%
inhibition [2]: 1.36%
inhibition [3]: 0.57%

COc1ccc(-c2ccc(NC(=O)c3cccc(C#N)c3)cc2)cc1CN1CCNCC1
inhibition [1]: 9.28%
inhibition [2]: 5.74%
inhibition [3]: 4.28%

CS(=O)(=O)c1ccc(CNCc2ccc(-c3cccc(-c4nc5ccccc5[nH]4)c3)cc2)cc1
inhibition [1]: 17.3%
inhibition [2]: 15.6%
inhibition [3]: 14%

Fc1cccc(COc2ccc(Nc3ncnc4sc(C#CCNC5CCCC5)cc34)cc2Cl)c1
inhibition [1]: 2.71%
inhibition [2]: 2.09%
inhibition [3]: 2.47%

CCCNCc1ccc(-c2ccc(CN(CCOC)C(=O)c3nn(-c4ccccc4)nc3C)cc2)nc1
inhibition [1]: 4.16%
inhibition [2]: 1.87%
inhibition [3]: 1%

O=C(Nc1nccs1)c1cc(-c2cccnc2)nc2ccc(Br)cc12
inhibition [1]: 7.77%
inhibition [2]: -0.8%
inhibition [3]: -0.59%

O=C(NC1CCN(Cc2cccc(C(F)(F)F)c2)CC1)c1ccc(-c2cccc(Cl)c2)s1
inhibition [1]: 3.3%
inhibition [2]: 2.49%
inhibition [3]: 5.19%
